Screening data: PubChem BioAssay, several laboratories
Only some compounds are listed: those with a hit (about 4.6% of all), similar ones and a draw of the others.
V-ATPase pHluor – regulators of yeast V-ATPase proton pumping, primary screen, pHLuorin cytosolic pH fluorescence; AID 504577, 2011; S. cerevisiae; 350,000 tested, 0.37% active; response, % at 10 µM; in the data active = response mostly above about 7.3%, no sharp cut-off; inactive = mostly below about 5.4%; also: actives read high
TIM10 inh – growth inhibitors of isogenic TIM10 control yeast, primary screen, counter-screen for tim10-1 yeast inhibitor project, luminescence, uHTS. inhibition, % at 10 µM. S. cerevisiae TIM10 strain growth, BacTiter-Glo luminescence, 24 h. AID 463195, 2010. 330,000 tested, 1.4% active;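 active = inhibition of 40% or more at the single tested concentration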;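 also: wild-type TIM10 isogenic control strain grown at permissive 25 °C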
tim23-1 inh – growth inhibitors of tim23-1 mutant yeast, primary screen, luminescence, uHTS; S. cerevisiae tim23-1 growth, BacTiter-Glo luminescence, 24 h; inhibition, % at 20 µM; 330,000 tested, 1.3% active;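 active = growth inhibition of the mutant yeast at or above 50%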;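 also: temperature-sensitive mutant grown at 25 °C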
PfHsp90 set2 – growth inhibition of PfHsp90-expressing yeast, primary screen, antimalarial PfHsp90 inhibitor project, S. cerevisiae, BacTiter-Glo luminescence, single point, set 2. BacTiter-Glo ATP, 48 h; yeast lacking PDR1 and PDR3 efflux regulators. 310,000 tested, 0.32% active. inhibition, % at 9.4 µM;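 active = every replicate shows inhibition above about 80%, whatever the replicate mean, limit read from the data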
tim10-1 inh – growth inhibitors of tim10-1 mutant yeast, primary screen, luminescence, uHTS; S. cerevisiae tim10-1 ts strain growth, BacTiter-Glo, 24 h; inhibition, % at 20 µM; 330,000 tested, 2.2% active;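 active = inhibition of at least 40%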;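 also: mutant grown at 25 °C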
SKKanGAS inh – S. pyogenes SKKanGAS growth inhibitors in kanamycin, primary screen, streptokinase expression inhibitor project, SKKanGAS strain, BacTiter-Glo luminescence; 6 h; inhibition, % at 7.5 µM; 300,000 tested, 1.3% active;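 active = mean replicate score, as percent of positive control median, at least 50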;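 also: strain carries kanamycin resistance gene driven by streptokinase promoter and grows in 40 µg/ml kanamycin; loss of luminescence reflects streptokinase promoter inhibition or plain growth inhibition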
tim10-1 conf – growth inhibitors of tim10-1 mutant yeast, confirmation, single concentration, luminescence, S. cerevisiae; shares compounds with tim10-1 inh; S. cerevisiae tim10-1 ts strain growth, BacTiter-Glo, 24 h; inhibition, % at 20 µM; 7,400 tested, 56% active; AID 463213, 2010;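 active = inhibition of yeast growth at or above a set limit in either of two repeat tests at 20 µM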;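 also: tim10-1 mutant grown at permissive 25 °C to find synthetic lethal compounds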
tim10 confirm – growth inhibitors of wild-type TIM10 yeast, confirmation, counter-screen for tim10-1 synthetic lethality project, single concentration, luminescence, S. cerevisiae | shares compounds with TIM10 inh | S. cerevisiae tim10 strain growth, BacTiter-Glo luminescence, 24 h | inhibition, % at 10 µM | 4,600 tested, 63% active;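 active = inhibition of yeast growth at or above a set limit in either of two replicates at 10 µM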; also: this counterscreen used the strain with wild-type TIM10
tim23-1 conf – tim23-1 mutant yeast growth inhibitors, confirmation, luminescence, single concentration. shares compounds with tim23-1 inh. S. cerevisiae tim23-1 growth, BacTiter-Glo luminescence, 24 h. inhibition, % at 20 µM. 4,400 tested, 83% active;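 active = inhibition above about 39% in either of two replicate wells at 20 µM, limit read from the data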;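 also: temperature-sensitive tim23-1 mutant grown at 25 °C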
Of the large screens only hits and unclear results are named; the others gave an inactive call (follow-up assays come after a bar, where shown).

CCn1nnc2cc(C(=O)Nc3cc(OC)cc(OC)c3)ccc21	none
O=C(NCc1cc2ccccc2[nH]1)C1CCC(=O)N(CCCN2CCCC2=O)C1 (stereo not drawn)	none
CC(C)c1ccccc1-n1c(SCc2cc(=O)oc3ccc4ccccc4c23)nnc1-c1cccnc1	none
Cc1ccc(/C=C2/C(=O)ON=C2c2ccccc2)o1	tim23-1 inh 74.4, tim10-1 inh 51.6 | tim10-1 conf 40.0 | tim23-1 conf 75.6
Cc1ccc(-c2cc(C(=O)Nc3cc(C)ccc3C)[nH]n2)c(O)c1	none
N#C/C(=C\c1cccc(NC(=O)c2ccccc2Cl)c1)C(=O)NCCc1ccccc1	TIM10 inh 57, tim23-1 inh 60, tim10-1 inh 66 | tim10-1 conf 61 | tim10 confirm inactive | tim23-1 conf 57
O=C(COC(=O)CCC(=O)c1ccccc1)Nc1nnc(-c2ccccc2)o1	none (no result: PfHsp90 set2)
CCCCNc1nnc(CCn2nc(C)c(Br)c2C)s1	none
COc1ccc(Nc2nc(-c3cccs3)nc3ccccc23)cc1S(=O)(=O)N1CCOCC1	none
O=c1cc(C(Cl)(Cl)Cl)oc2c1ccc1ccccc12	tim23-1 inh 51.7, tim10-1 inh 44.1 | tim10-1 conf inactive | tim23-1 conf 49.3
Cc1cc(C)c2c(CCl)cc(=O)oc2c1	TIM10 inh 42.4, tim23-1 inh 61.9, tim10-1 inh 49.2 (no result: PfHsp90 set2) | tim10-1 conf 40.4 | tim10 confirm 39.6 | tim23-1 conf 53.0
O=C(COC(=O)C1CC2CCCC(C1)C2=O)NNC(=O)c1ccccc1F (stereo not drawn)	none (no result: PfHsp90 set2)
O=C(Nc1cccnc1)c1cc2cc(Br)ccc2o1	none
CCc1ccc(-c2cc(C(=O)Nn3cnnc3)c3ccccc3n2)cc1	tim23-1 inh 52.7, tim10-1 inh 54.1 | tim10-1 conf 35.6 | tim23-1 conf 39.5
CCCCc1nnc(NC(=O)c2ccc3[nH]c(=O)c(=O)[nH]c3c2)s1	none
CCOc1ccc(NC(=O)CSc2ccc(-c3cccnc3)nn2)cc1	none
CC[C@]12c3[nH]c4ccc(Cl)cc4c3CCN1C(=O)[C@@H](CC(=O)NCCCn1ccnc1)C[C@@H]2C(=O)N1CCN(C(=O)c2ccco2)CC1	none (no result: SKKanGAS inh)
Clc1ccc(-n2nnnc2Sc2ncnc3sccc23)cc1	tim23-1 inh 70, tim10-1 inh 43 | tim10-1 conf 33 | tim23-1 conf 50
CC(C)(C)CC(C)(C)NC(=O)CSCC(=O)Nc1ccc2ccccc2c1	tim23-1 inh 67, tim10-1 inh 64 | tim10-1 conf 35 | tim23-1 conf 52
O=C(Nc1nc(-c2cccs2)c(C(=O)C(F)(F)F)s1)c1ccccc1	tim23-1 inh 69.1, tim10-1 inh 61.4 | tim10-1 conf 50.3 | tim23-1 conf 70.3
COc1ccc(-c2cc3nc(C)n(N)c(=O)c3s2)cc1	TIM10 inh 58.2, tim23-1 inh 69.3, PfHsp90 set2 inconclusive, tim10-1 inh 64.8, SKKanGAS inh 88.4 | tim10-1 conf 66.2 | tim10 confirm 47.9 | tim23-1 conf 68.2
CCOc1cc(/C=C(\C#N)C(N)=O)ccc1OS(=O)(=O)c1ccccc1	tim23-1 inh 57, tim10-1 inh 48 | tim10-1 conf 38 | tim23-1 conf 58
Cc1nc2c(-c3ccc(F)cc3)cnn2c(N)c1-c1ccccc1	TIM10 inh 45, tim23-1 inh 74, tim10-1 inh 46 | tim10-1 conf 35 | tim10 confirm 52 | tim23-1 conf 42
